We go through eight compounds from PubChem BioAssay (NCI).

Some test systems named below: HCT-15 colon; HT29 colon; SNB-75 CNS; SNB-19 CNS; U251 CNS; PC-3 prostate; SK-MEL-5 melanoma; UACC-62 melanoma; LOX IMVI melanoma; SK-MEL-28 melanoma; EKVX NSCLC; SN12C renal; UO-31 renal; TK-10 renal; ACHN renal; CAKI-1 renal; A498 renal; CCRF-CEM leukemia; MOLT-4 leukemia.
What all share (test): NCI-60 one-dose screen, 48 h (100 = growth as untreated, 0 = no growth, -100 = all killed)
What all share (conditions): 10 µM unless noted

This is part of a sample that, as a whole, favours compounds with a hit. Of some 83,000 tested, about 20% had one in any assay.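 Plates (96-well) were seeded with cells, treated with compound at one concentration, and incubated for 48 hours before percent growth was determined.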 A number with no mark means an inactive call. Calls of active or inactive are those of the source. Rule for the calls: active = growth percent below 10; inactive = the rest.

Take `Cc1c(CN2CCN(C(=O)[C@H](C)O)CC2)sc2c(N3CCOCC3)nc(-c3cnc(N)nc3)nc12`: the growth in the experiment with HCT-15 colon is 2.93% (active); in the experiment on HT29 colon it was -13% (active); in the experiment with SNB-75 CNS it was -47.4% (active); with SNB-19 CNS it was 3.17% (active); in the experiment with U251 CNS, 6.95% (active); in the experiment with PC-3 prostate, 8.68% (active). Besides, the growth in the experiment on SK-MEL-5 melanoma is -36.3% (active); with UACC-62 melanoma, -62.6% (active); in the experiment with LOX IMVI melanoma it was 0.99% (active); with SK-MEL-28 melanoma, -30% (active); with EKVX NSCLC, 1.75% (active); in the experiment on SN12C renal, 4.45% (active). In addition, the growth in the experiment with UO-31 renal is -30.6% (active); in the experiment on TK-10 renal, -31.4% (active); in the experiment on ACHN renal, -11% (active); in the experiment with CAKI-1 renal, -17.8% (active); in the experiment on A498 renal, -52.9% (active); with CCRF-CEM leukemia, 7.59% (active). Moreover, the growth with MOLT-4 leukemia was 1.65% (active).
Turning to `Cn1ncc(Cl)c1-c1cc(C(=O)N[C@H](CN)Cc2ccc(F)c(F)c2)oc1Cl`, the growth is 6.57% (active) in the experiment on HCT-15 colon; -11.7% (active) with HT29 colon; -86.4% (active) in the experiment on SNB-75 CNS; 2.29% (active) in the experiment on SNB-19 CNS; -86.5% (active) in the experiment with U251 CNS; -25% (active) in the experiment on PC-3 prostate. Further, the growth with SK-MEL-5 melanoma was -96.2% (active); in the experiment with UACC-62 melanoma, -78.5% (active); in the experiment with LOX IMVI melanoma, -88.8% (active); in the experiment on SK-MEL-28 melanoma, -77.1% (active); in the experiment with EKVX NSCLC, 6.1% (active); with SN12C renal it was 16.5%. Besides, the growth in the experiment with UO-31 renal is -19.8% (active); in the experiment with TK-10 renal, -91% (active); in the experiment with ACHN renal, 4.47% (active); with CAKI-1 renal, -34.2% (active); with A498 renal, -78.9% (active); in the experiment with CCRF-CEM leukemia it was 3.82% (active). The growth in the experiment on MOLT-4 leukemia is -4.62% (active).
On to `NC[C@@](O)(c1ccc(Cl)cc1)c1ccc(-c2cn[nH]c2)cc1`, for which the growth in the experiment on HCT-15 colon is 9.55% (active); with HT29 colon, 1.46% (active); with SNB-75 CNS, -6.12% (active); in the experiment on SNB-19 CNS it was 30.6%; in the experiment with U251 CNS it was 19.1%; in the experiment with PC-3 prostate, 40.1%. In addition, the growth in the experiment with SK-MEL-5 melanoma was 39.3%; in the experiment with UACC-62 melanoma, -2.01% (active); in the experiment on LOX IMVI melanoma, 7.1% (active); in the experiment with SK-MEL-28 melanoma, 3.21% (active); in the experiment with EKVX NSCLC it was 27.1%; in the experiment on SN12C renal, 29.3%. Further, the growth was -13.6% (active) in the experiment with UO-31 renal; 5.87% (active) with TK-10 renal; 11.6% with ACHN renal; 11.3% with CAKI-1 renal; -2.12% (active) in the experiment on A498 renal; 15.8% in the experiment on CCRF-CEM leukemia. For the same compound, the growth in the experiment on MOLT-4 leukemia was 13.2%.
As for `CC(C)(O)CC(=O)NCCn1ccc2ncnc(Nc3ccc(Oc4cccc(C(F)(F)F)c4)c(Cl)c3)c21`, the growth is 12.2% with HCT-15 colon; -24.2% (active) in the experiment with HT29 colon; 29.3% in the experiment on SNB-75 CNS; 18.7% in the experiment on SNB-19 CNS; 9.09% (active) in the experiment with U251 CNS; 1.54% (active) in the experiment on PC-3 prostate. Further, the growth was -19.9% (active) in the experiment with SK-MEL-5 melanoma; -7.61% (active) in the experiment on UACC-62 melanoma; 6.23% (active) in the experiment with LOX IMVI melanoma; -0.504% (active) in the experiment on SK-MEL-28 melanoma; 8.11% (active) with EKVX NSCLC; 12.4% with SN12C renal. Further, the growth was -6.15% (active) in the experiment with UO-31 renal; -30.3% (active) in the experiment on TK-10 renal; 8.71% (active) with ACHN renal; 19.2% in the experiment on CAKI-1 renal; -28.7% (active) in the experiment with A498 renal; 7.97% (active) in the experiment with CCRF-CEM leukemia. The growth with MOLT-4 leukemia is 7.32% (active).
With `CNC(=O)c1cc(Oc2ccc3nc(NC(=O)Nc4ccc(Cl)c(C(F)(F)F)c4)sc3c2)ccn1`, the growth was 23.5% with HCT-15 colon; 3.52% (active) in the experiment on HT29 colon; -58.8% (active) in the experiment on SNB-75 CNS; 33.5% with SNB-19 CNS; -9.69% (active) in the experiment with U251 CNS; 12.4% with PC-3 prostate. For the same compound, the growth in the experiment on SK-MEL-5 melanoma is 25.7%; in the experiment with UACC-62 melanoma, 8.48% (active); in the experiment with LOX IMVI melanoma, 1.46% (active); in the experiment on SK-MEL-28 melanoma it was 34.7%; in the experiment on EKVX NSCLC, 9.24% (active); in the experiment on SN12C renal, 15.6%. Besides, the growth in the experiment with UO-31 renal was -7.14% (active); in the experiment on TK-10 renal it was -55.1% (active); in the experiment with ACHN renal, -22.2% (active); in the experiment with CAKI-1 renal, 53.4%; in the experiment on A498 renal it was 30%; with CCRF-CEM leukemia, 27.8%. Also, the growth in the experiment with MOLT-4 leukemia is 38%.
With `COc1ccc(/C(C)=C(\c2ccc(Cl)cc2)c2ccc(OCCN3CCCCCC3)cc2)cc1`, the growth is 26.6% in the experiment with HCT-15 colon; 8.63% (active) in the experiment on HT29 colon; 74.4% with SNB-75 CNS; 64.7% in the experiment with SNB-19 CNS; 42.3% in the experiment with U251 CNS; 45.3% in the experiment on PC-3 prostate. The growth in the experiment on SK-MEL-5 melanoma is 48.3%; in the experiment with UACC-62 melanoma it was 67.8%; in the experiment with LOX IMVI melanoma, 35.8%; with SK-MEL-28 melanoma, 71.6%; with EKVX NSCLC it was 56.7%; in the experiment on SN12C renal it was 55.3%. Further, the growth in the experiment with UO-31 renal was 46%; with TK-10 renal, 73.8%; with ACHN renal, 67.3%; in the experiment with CAKI-1 renal, 66.6%; in the experiment on A498 renal, 78.4%; in the experiment with CCRF-CEM leukemia, 43.9%. For the same compound, in the experiment on MOLT-4 leukemia, the growth was 40.2%.
For the compound `COc1cc2c(Nc3ccc(Br)cc3F)ncnc2cc1OCC1CCN(C)CC1`, the growth in the experiment with HCT-15 colon was 11.6%; in the experiment with HT29 colon it was 5.35% (active); in the experiment on SNB-75 CNS, -59.8% (active); in the experiment with SNB-19 CNS, 37.6%; with U251 CNS, 8.98% (active); in the experiment with PC-3 prostate, 39.1%. In addition, the growth in the experiment on SK-MEL-5 melanoma is -66.3% (active); in the experiment with UACC-62 melanoma it was -45.8% (active); with LOX IMVI melanoma it was -45.6% (active); with SK-MEL-28 melanoma, -79.7% (active); in the experiment with EKVX NSCLC, 35.4%; with SN12C renal, 16.9%. Moreover, the growth was -88.3% (active) with UO-31 renal; -4.33% (active) in the experiment with TK-10 renal; 9.47% (active) with ACHN renal; 0.316% (active) with CAKI-1 renal; -71.1% (active) in the experiment on A498 renal; 14.5% in the experiment on CCRF-CEM leukemia. Besides, the growth in the experiment on MOLT-4 leukemia was 18.1%.
In the case of `Cc1cc(C)n(CC(=O)Nc2ccc(-c3nc4ccccc4s3)cc2)n1`, the growth in the experiment on HCT-15 colon was 105%; in the experiment with HT29 colon, 108%; in the experiment with SNB-75 CNS it was 101%; in the experiment with SNB-19 CNS, 99.8%; in the experiment with U251 CNS, 89.7%; with PC-3 prostate it was 86.8%. The growth in the experiment with SK-MEL-5 melanoma was 96.4%; in the experiment with UACC-62 melanoma it was 95.3%; with LOX IMVI melanoma, 97.7%; in the experiment on SK-MEL-28 melanoma, 109%; in the experiment on EKVX NSCLC it was 108%; in the experiment with SN12C renal, 102%. The growth in the experiment with UO-31 renal is 83.8%; in the experiment with TK-10 renal, 106%; in the experiment on ACHN renal, 114%; with CAKI-1 renal, 102%; with A498 renal it was 94.6%; in the experiment on CCRF-CEM leukemia, 98.5%. Moreover, the growth with MOLT-4 leukemia was 84%.
